Bioassay records from PubChem BioAssay.
Epigenetic derep – Quantitative High-Throughput Screen for Regulators of Epigenetic Control; murine LDR cells, GFP reporter derepression, 30 h; Potency, µM (doses to about 53.9 µM), inactives show top-dose GFP activation, hits mostly activators; 0.2% of 280,000 active; active = well fitted activation curve with a large enough effect; also: potency is read from the fitted curve at half-maximal effect; % of control where 0% means no effect; nearly all actives have a fitted effect of over 60% in size
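Murine LDR cells bearing a silenced CMV-driven GFP reporter were exposed to compound for 30 h at 37 C. After PBS washes, GFP-positive cells (20-120 um objects) counted by laser-scanning microplate cytometry.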
TRHR agonist – qHTS for Small Molecule Agonists and Allosteric Enhancers of Human TRH Receptor: Primary Screen for Agonists; Thyrotropin-releasing hormone receptor (Homo sapiens), P34981; TRHR cells, calcium flux fluo-8, FDSS agonist mode; activation, % at 2 µM; 0.18% of 360,000 active; AID 493084, 2011; also: 0% is about no effect
Target sequence (P34981 whole entry, looked up): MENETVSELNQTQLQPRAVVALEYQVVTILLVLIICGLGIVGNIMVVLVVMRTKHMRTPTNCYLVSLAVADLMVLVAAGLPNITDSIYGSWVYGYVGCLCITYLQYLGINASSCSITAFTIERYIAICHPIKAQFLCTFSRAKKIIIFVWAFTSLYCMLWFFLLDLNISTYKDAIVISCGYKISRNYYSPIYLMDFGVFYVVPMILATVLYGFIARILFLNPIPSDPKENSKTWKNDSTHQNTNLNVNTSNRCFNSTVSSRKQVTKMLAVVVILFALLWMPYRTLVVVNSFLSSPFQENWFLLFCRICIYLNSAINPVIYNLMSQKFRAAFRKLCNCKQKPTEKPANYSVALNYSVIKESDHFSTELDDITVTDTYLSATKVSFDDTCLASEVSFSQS
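In this calcium-flux screen, cells bearing human TRHR are dye-loaded with fluo-8, baselined for 10 cycles, then exposed to library compounds; positive kinetic calcium responses during the agonist phase mark hits, with TRH as control.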
TRHR enhancer – qHTS for Small Molecule Agonists and Allosteric Enhancers of Human TRH Receptor: Primary Screen for Enhancers | Thyrotropin-releasing hormone receptor (Homo sapiens), P34981 | enhancement, % at 2 µM | 0.66% of 360,000 active | TRHR cells, fluo-8 calcium fluorescence, EC20 TRH enhancement; in the data active = enhancement above about 30%; also: 0% is about no effect
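TRHR-expressing cells loaded with fluo-8 calcium dye were read kinetically (ex 480/em 530) during compound addition, then stimulated with an EC20 of TRH (10 nM final). Enhancement of the Gq-mediated intracellular calcium response was scored.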
D1 agonist – Allosteric Agonists of the Human D1 Dopamine Receptor: qHTS; D(1A) dopamine receptor (Homo sapiens), P21728; HEK293 T-REx D1 cells, calcium flux, agonist mode; activation, % at 2 µM; 1% of 360,000 active; also: 0% is about no effect
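Agonism was scored from calcium flux recorded over 180 s (1 read/s) after pintool compound addition, following a 10-cycle baseline. Cells were inducible force-coupled HEK293 TREx D1, plated overnight at 30 C and loaded with no-wash calcium dye.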
D1 PAM – Potentiators of Human D1 Dopamine Receptor: qHTS; D(1A) dopamine receptor (Homo sapiens), P21728; HEK293 TREx D1 cells, calcium flux, dopamine EC20 potentiation; potentiation, % at 10 µM; 0.036% of 360,000 active; AID 504651, 2011; in the data active = potentiation above about 30%; also: 0% is about no effect
D1 antag – Antagonist of Human D 1 Dopamine Receptor: qHTS; HEK293 TREx D1 cells, calcium flux, dopamine EC80; active compounds read low; activity change, negative = inhibition, % at 10 µM; 3.2% of 360,000 active; in the data active = activity change below about -30%; also: % is scaled to controls: 0 for no effect and ±100 for the full control effect
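After overnight tetracycline induction at 30 C, force-coupled D1 HEK293 cells took up a no-wash calcium dye at room temperature. Compounds were added and monitored 180 s, and the response to EC80 dopamine was then recorded.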
* hit, by the source's call; . = no result given; [ ] = another dose, or the depositor's remark. Most compounds without a hit are left out; they make up all but 4.6% or so of the library. Rule as the data show it, unless noted: active = activation above about 30%; inactive = the rest.

SMILES	Epigenetic derep	TRHR agonist	TRHR enhancer	D1 agonist	D1 PAM	D1 antag
CCOC(=O)c1c(NC(=O)/C=C/c2ccc(C)cc2)sc2c1CCCC2	-2%	1	1	39*	-1	-17
COc1cc(OC)cc(C(=O)Nc2ccc(CN3CCCCC3)cc2)c1	1%	0	16	1	-4	-7
CC(C)C(NS(=O)(=O)c1cccc2nsnc12)C(=O)Nc1nc2ccc(Cl)cc2s1 (centres undefined)	-1%	0	-4	1	4	5
COc1cc(OC)c(NC(=O)c2nn(-c3ccc(C)cc3)c(=O)c3c2c2ccccc2n3C)cc1Cl	1%	0	3	0	3	-3
O=C(NC1CCCC1)c1ccc(CS(=O)(=O)c2ccc(Br)cc2)o1	0%	0	-3	1	-4	-30*
O=C(Nc1ccc(Br)cc1)c1cccc(N2C(=O)C3CCCCC3C2=O)c1 (centres undefined)	.	0	-3	8	-5	-14
Cn1c(N)c(C(=O)COC(=O)CCC2CCCC2)c(=O)n(C)c1=O	-1%	0	6	13	0	-3
C=Cc1ccc(CSc2nc(-c3ccc(Cl)cc3)nc3c2Cc2c(CO)cnc(C)c2O3)cc1	1%	0	22	1	-6	-13
CCOC(=O)C1=C(C)NC(SCC(=O)Nc2cc(C)on2)=C(C#N)C1c1cccs1 (centres undefined)	0%	0	-6	3	-6	-48*
COc1cccc(OCc2nc3ccccc3n2CCOc2ccc(C)cc2)c1	2%	4	16	30	-3	-8
CC(C)C(NC(=O)c1ccccc1F)C(=O)NCc1ccccc1 (centres undefined)	.	0	-4	0	-9	-57*
CN=C1N[C@H](c2ccccc2)N(c2ccccc2)S1	-1%	3	0	1	-4	10
COc1ccccc1/C=C\C(=O)NCC(=O)N/N=C(/C)c1cccc([N+](=O)[O-])c1	.	0	-1	-1	-2	-65*
Cc1ccc(C)c2c1c1ccccc1n2C	0%	0	31*	0	-4	12
O=C1C=C(NCc2ccccc2)CCC1	-1%	0	-8	4	-2	11
Cc1noc(C)c1S(=O)(=O)N(CC(=O)NCc1ccccc1Cl)c1ccc(C(C)C)cc1	3%	2	-7	2	1	-7
O=S(=O)(Nc1cccc(-c2cn3cccnc3n2)c1)c1ccc(Cl)cc1	-1%	0	4	1	-1	-14
CCCN(Cc1nnc(-c2ccccc2Cl)o1)C(=O)c1cc2ccccc2o1	.	-1	-14	12	-4	-31*
CCOc1ccc(NC(=O)CC2C(=O)N(c3ccc(Cl)cc3)C(=O)N2Cc2cccs2)cc1 (centres undefined)	6%	0	4	1	-3	-74*
CC1CCN(C(=O)Cn2cc(SCc3ccccc3)c3ccccc32)CC1	0%	0	-15	2	0	5
COc1ccc(/C=c2\s/c(=C/C(=O)c3ccc(C)cc3)[nH]c2=O)cc1OC	-1%	36*	7	64*	-6	-6
CC1CN(C(=S)Nc2ccccc2C(F)(F)F)CC(C)O1 (centres undefined)	.	0	4	2	-1	-34*
COc1ccc(CNC(=O)CN(C)S(=O)(=O)c2ccc3[nH]c4c(c3c2)CCCC4)cc1	0%	1	47*	-1	0	-4
CCOC(=O)c1cccnc1SCC(=O)N(C)c1ccccc1	-1%	0	3	5	1	-44*
CC(=O)NC1C(Oc2cccc(C)c2)OC2COC(c3ccco3)OC2C1O (centres undefined)	-1%	0	7	1	-1	-39*
SMILES	Epigenetic derep	TRHR agonist	TRHR enhancer	D1 agonist	D1 PAM	D1 antag
CCC(=O)Nc1cc(-c2cccc(C)c2)nn1-c1ccccc1	-3%	0	6	0	0	9
COc1ccc(-c2c3c(cc(C)[n+]2[O-])oc2ccc(OC)cc23)cc1	-2%	0	5	2	2	-30*
CCC(NC(=S)NCc1ccc(F)cc1)c1ccc(C)cc1 (centres undefined)	.	4	-2	60*	-1	-3
O=S(=O)(c1ccc(N2CCC(c3ccc(Cl)cc3)=N2)cc1)N(CCO)CCO	1%	0	-3	121*	28	60
Cc1ccccc1OCC(=O)Nc1ccc2[nH]c(=O)sc2c1	6%	0	-4	14	-4	-49*
Cc1ccc2cc(CN(CC(C)C)C(=O)C3CCCO3)c(=O)[nH]c2c1 (centres undefined)	4%	0	-2	0	-5	11
CCOc1ccc(-c2cnc(NCc3ccc(OC)cc3OC)n2C)cc1	0%	0	-2	-1	-3	2
O=C(c1cn(CCOc2ccc(Cl)cc2)c2ccccc12)C1CCCCC1	1%	1	4	5	-4	5
O=C(c1n[nH]c2ccccc12)N1CCOCC1	3%	0	-24	-1	-8	.
CCN1C(=NCC(C)C)N[C@@H](c2ccccc2)[C@H](C(=O)OC)[C@H]1C	.	1	5	3	-1	-7
Cc1ccc(S(=O)(=O)NCc2ccc(C(=O)NC3CC3)cc2)cc1	1%	0	-1	2	-3	-6
N#C/C(=C(/O)c1ccc(Cl)cc1)c1nc2ccccc2[nH]1	.	0	-3	3	8	9
COc1cnc(-c2ccccc2)nc1OC	10%	-1	3	1	12	0
COc1cccc(OC)c1C(=O)Nc1cccc(-n2cnnn2)c1	.	0	0	2	0	-35*
N#Cc1ccc(-c2ccco2)nc1SCc1ccccc1	-1%	0	-17	1	-12	-93*
COc1cccc(C(=O)Nc2ccncc2)c1	0%	0	0	3	-9	-59*
CC(=O)N1c2ccc(S(=O)(=O)NCC3CCC(C(=O)NCCC(C)C)CC3)cc2CC1C (centres undefined)	0%	0	-16	1	-6	10
